TDP1 inh: qHTS Assay for Inhibitors of Tyrosyl-DNA Phosphodiesterase (TDP1). recombinant TDP1, AlphaScreen DNA substrate cleavage. Potency, µM (highest dose often 130 µM), most hits filed as inhibitors. 350,000 tested, 0.28% active; note: nearly all actives have a fitted effect of over 40% in size
Target sequence (Q9NUW8 whole entry, looked up): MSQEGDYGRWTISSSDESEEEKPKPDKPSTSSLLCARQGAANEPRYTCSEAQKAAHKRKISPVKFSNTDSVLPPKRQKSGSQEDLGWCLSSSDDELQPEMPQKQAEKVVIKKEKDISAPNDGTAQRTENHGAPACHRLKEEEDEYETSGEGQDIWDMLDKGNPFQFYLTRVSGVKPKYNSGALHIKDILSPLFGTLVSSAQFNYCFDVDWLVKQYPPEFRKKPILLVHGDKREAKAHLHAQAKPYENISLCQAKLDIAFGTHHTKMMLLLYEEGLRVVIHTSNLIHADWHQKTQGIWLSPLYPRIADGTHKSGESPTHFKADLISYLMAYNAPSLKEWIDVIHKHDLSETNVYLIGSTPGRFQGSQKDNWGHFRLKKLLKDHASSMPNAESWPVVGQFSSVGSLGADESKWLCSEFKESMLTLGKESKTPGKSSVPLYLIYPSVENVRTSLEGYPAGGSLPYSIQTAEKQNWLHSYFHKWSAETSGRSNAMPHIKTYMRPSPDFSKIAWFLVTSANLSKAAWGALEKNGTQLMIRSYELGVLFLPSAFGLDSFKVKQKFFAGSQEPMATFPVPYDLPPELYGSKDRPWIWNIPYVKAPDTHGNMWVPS
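Signal: AlphaScreen proximity between streptavidin donor and anti-FITC acceptor beads on intact substrate. Reaction: Tdp1 1 nM, substrate 15 nM final, 5 min RT after 15 min compound preincubation.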
TDP1 cell CPT: qHTS for Inhibitors of human tyrosyl-DNA phosphodiesterase 1 (TDP1): qHTS in cells in presence of CPT; chicken DT40 Tdp1-/-;hTDP1 cells + 20 nM CPT, ATP luminescence, 48 h; Potency, µM (top dose mostly 46.2 µM), actives largely listed as inhibitors; 420,000 tested, 12% active; note: nearly all actives have a fitted effect of over 55% in size
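Chicken DT40 Tdp1-/- cells complemented with human TDP1, 400 cells/well, exposed to compounds plus 20 nM camptothecin for at least 48 h at 37 C; viability read as ATP content by CellTiter-Glo luminescence.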
uPA surface inh: qHTS for Inhibitors of Cell Surface uPA Generation. cell surface uPA generation assay, qHTS. Potency, µM (doses to about 38.3 µM), usual class: inhibitors. 330,000 tested, 0.31% active. AID 540303, 2011; active = well fitted inhibition curve with a large enough effect; inconclusive = small, poorly fitted or top-dose-only effect; inactive = no such curve, though single readings can be large or run the other way; tested in mouse RAW 264.7 cells; note: nearly all actives have a fitted effect of over 55% in size
miR-21 reporter: qHTS Assay for Modulators of miRNAs and/orActivators of miR-21. HeLa miR-21 FLuc reporter, luciferase, 48 h. Potency, µM (series often up to 38.3 µM), actives largely listed as activators. 340,000 tested, under 10 active. AID 2288, 2010;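 note: miR-21 action dims this reporter so a rising signal means less miR-21 action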
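HeLa cells endogenously expressing miR-21, stably carrying CMV-driven firefly luciferase with a downstream miR-21 binding site, 2000 cells/well. Titrations up to approximately 40 uM, 48 hours; luciferase luminescence read.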
DT40 TDP1 no CPT: qHTS for Inhibitors of human tyrosyl-DNA phosphodiesterase 1 (TDP1): qHTS in cells in absence of CPT. DT40 Tdp1-/- hTDP1 cells, no CPT, ATP luminescence, 48 h. Potency, µM (highest dose often 46.2 µM), actives largely listed as inhibitors. 420,000 tested, 15% active. AID 686978, 2013; note: nearly all actives have a fitted effect of over 55% in size
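Chicken DT40 Tdp1-/- cells complemented with human TDP1, screened without camptothecin (DMSO vehicle only), 400 cells/well. Compounds pin-transferred, cells incubated at 37 °C for at least 48 hr. Growth read as ATP-dependent luminescence (CellTiter-Glo, 30 min at RT).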
Large screens that a line does not name were inactive. Hits are enriched below; roughly 16% of the tested compounds scored in any of these assays. Unless noted, calls come from the whole dose curve; as a rule, active = well fitted curve in the direction sought with a large enough effect; inconclusive = small, poorly fitted or top-dose-only effect, or another doubt; inactive = no such curve, though single readings can be large; an effect the other way counts as inactive or inconclusive.

COc1ccc(CCC2(C)OCC(CCCCO)O2)cc1 (centres undefined)	none (no result: TDP1 inh, miR-21 reporter)
COc1ccccc1-c1csc(-n2ncc(C#N)c2N)n1	none (no result: TDP1 cell CPT, uPA surface inh, DT40 TDP1 no CPT)
C=CCn1nc(C(=O)Nc2ccc(OC)cc2)cc1-c1sc(NC(=O)c2ccccc2)nc1C	TDP1 cell CPT 18µM, DT40 TDP1 no CPT inconclusive (no result: TDP1 inh, uPA surface inh, miR-21 reporter)
CCn1c(COc2ccccc2C)nnc1SCC(=O)N1CCN(c2ccccc2)CC1	TDP1 cell CPT inconclusive, DT40 TDP1 no CPT 23µM
COc1ccccc1N(CC(=O)N(C)Cc1ccccc1)S(=O)(=O)c1cccs1	none (no result: miR-21 reporter)
O=C(NCCO)c1nc(C(=O)c2ccccc2)c2ccccc2n1	TDP1 cell CPT 23.1µM, DT40 TDP1 no CPT inconclusive (no result: miR-21 reporter)
COc1ccccc1/C=C/C=N/n1c(COc2ccccc2)n[nH]c1=S	TDP1 cell CPT inconclusive, DT40 TDP1 no CPT 14.6µM
CCn1cc(C(=O)NCc2ccc(Cl)cc2)c(=O)c2cc(S(=O)(=O)N3CCOCC3)ccc21	TDP1 cell CPT 21µM, DT40 TDP1 no CPT 23µM
O=C(O)c1cc(-c2ccc3ccccc3n2)nc2ccccc12	DT40 TDP1 no CPT inconclusive (no result: TDP1 inh)
O=C(/C=C/Nc1cccc(C(F)(F)F)c1)c1ccc(Oc2ncccn2)cc1	TDP1 cell CPT inconclusive, DT40 TDP1 no CPT 23µM
O=C(O)c1cccnc1SC1CC(=O)N(CCc2ccccc2)C1=O (centres undefined)	none (no result: uPA surface inh)
CCc1ccc(NC(=O)C2CCN(S(=O)(=O)c3cccc(-c4noc(C)n4)c3)CC2)cc1	TDP1 cell CPT 20.6µM, miR-21 reporter inconclusive, DT40 TDP1 no CPT 14.6µM (no result: uPA surface inh)
COc1ccc(CCNCC(=O)Nc2ccc(C)c(Br)c2)cc1OC	TDP1 cell CPT 9.2µM, DT40 TDP1 no CPT inconclusive (no result: TDP1 inh)
CCCC1CCC(=NNC(=O)OC(C)(C)C)CC1 (centres undefined)	none
CN1CCN(c2ccc(-c3cc(NC=O)c4ncc(-c5ccc(F)c(Cl)c5)n4c3)cc2)CC1	TDP1 cell CPT 11.6µM, DT40 TDP1 no CPT 16.4µM (no result: TDP1 inh, uPA surface inh, miR-21 reporter)
Cc1ccc(CCNC(=O)C2CC(c3cc(C(F)(F)F)cc(C(F)(F)F)c3)=NO2)cc1 (centres undefined)	TDP1 cell CPT inconclusive, DT40 TDP1 no CPT inconclusive
COc1cc(CN2C[C@@H](CO)O[C@@H](n3cnc4c(N5CCN(C)CC5)ncnc43)C2)cc(OC)c1OC	none (no result: TDP1 inh, uPA surface inh, miR-21 reporter)
COc1ccc(C(c2nnnn2C(C)(C)C)N2CCN(c3nc4ccccc4s3)CC2)cc1 (centres undefined)	none
Cc1ccc(S(=O)(=O)N2CCN(C(=O)COC(=O)/C=C/c3ccccc3)CC2)c(C)c1	TDP1 cell CPT 16.4µM (no result: miR-21 reporter)
CC(Nc1nc(-c2ccc(F)cc2)cs1)c1nc2cc(C(F)(F)F)ccc2n1CCOCCO (centres undefined)	TDP1 cell CPT inconclusive, DT40 TDP1 no CPT inconclusive (no result: TDP1 inh, miR-21 reporter)
CC1(C)CC(=O)C=C(Nc2ccc(Br)cc2F)C1	none (no result: TDP1 inh)
COc1ccc(-c2nsc3c(N4CCN(S(=O)(=O)c5ccccc5F)CC4)ncnc23)cc1	none
COc1cccc(C(=O)Nc2ccc3c(c2)n(C)c(=O)n3C)c1	DT40 TDP1 no CPT inconclusive (no result: TDP1 inh)
CCS(=O)CCSC(=N)N (centres undefined)	none
Cc1cc(NS(=O)(=O)c2ccc(NC(=O)COc3c(C)cc(Br)cc3C)cc2)no1	TDP1 cell CPT 21µM, DT40 TDP1 no CPT 23µM
CC(OC(=O)/C=C/c1ccco1)C(=O)Nc1cccc([N+](=O)[O-])c1 (centres undefined)	TDP1 cell CPT 18.4µM, DT40 TDP1 no CPT 18.4µM (no result: TDP1 inh)
C[n+]1ccccc1/C=C/c1ccccc1Cl	none (no result: TDP1 inh)
CCCN1C(=O)c2cc(C(=O)Nc3cccc(C(C)=O)c3)ccc2C1Nc1cccc(C(C)=O)c1 (centres undefined)	TDP1 cell CPT 8.2µM, DT40 TDP1 no CPT 15µM (no result: TDP1 inh)
CC1CCCC(C)N1C(=O)c1cc(-c2cccs2)on1 (centres undefined)	none
O=C(c1ccc2c(=O)n(C3CCCC3)c(=S)[nH]c2c1)N1CCc2ccccc21	TDP1 cell CPT 12µM, DT40 TDP1 no CPT 21µM
CCc1cccc(C)c1NC(=O)C(CC)n1ncn2c(cc3cc(C)ccc32)c1=O (centres undefined)	TDP1 cell CPT inconclusive, DT40 TDP1 no CPT inconclusive (no result: uPA surface inh)
COc1ccc(C(=O)Nc2ccc3c(c2)OCCO3)cc1	uPA surface inh inconclusive
O=C(CSc1nnc2c(n1)[nH]c1ccccc12)Nc1cccc(S(=O)(=O)N2CCOCC2)c1	TDP1 cell CPT 15µM, DT40 TDP1 no CPT inconclusive (no result: TDP1 inh)
O=C(NN=Cc1ccc(O)cc1O)c1ccccc1NS(=O)(=O)c1cccs1	TDP1 cell CPT inconclusive, uPA surface inh inconclusive, DT40 TDP1 no CPT 21µM (no result: miR-21 reporter)
COc1cc(S(=O)(=O)Nc2cccc(C)c2)ccc1N=Cc1c(C)[nH]n(-c2ccccc2)c1=O	none (no result: TDP1 cell CPT, uPA surface inh, DT40 TDP1 no CPT)
CC(=O)Nc1ccc(/C(C)=N/Nc2nc(N3CCOCC3)nc(N3CCOCC3)n2)cc1	TDP1 cell CPT inconclusive, DT40 TDP1 no CPT 15µM
CCOC(=O)C1=C(C)N(CCCC(=O)O)C(=O)NC1c1ccc(OC)cc1 (centres undefined)	none
CCCCCC(=O)Nc1nc(C)c(-c2csc(Nc3cc(Cl)ccc3OC)n2)s1	TDP1 cell CPT inconclusive, DT40 TDP1 no CPT 18µM
Cc1c(Cl)c([N+](=O)[O-])nn1CCCC(=O)Nc1cc(Oc2ccccc2)cc([N+](=O)[O-])c1	TDP1 cell CPT 21µM, DT40 TDP1 no CPT inconclusive
O=C(c1ccc2[nH]c(=O)c(=O)[nH]c2c1)N1CCc2ccccc2C1	none
COc1ccc(C)cc1NC(=O)Cc1c(C(=O)O)n(C)c2ccccc12	none (no result: TDP1 inh)
CSc1cccc(NC(=O)N2CCc3ccc(NC(=O)c4ccccn4)cc3C2)c1	TDP1 cell CPT inconclusive, uPA surface inh inconclusive, DT40 TDP1 no CPT 13µM
Cc1nc(NC(=O)c2ccccc2)sc1-c1csc(NCc2ccco2)n1	TDP1 cell CPT 23µM, DT40 TDP1 no CPT 23µM
COc1cc(C(C)=O)ccc1Oc1ccc(S(=O)(=O)N2CCOCC2)cn1	TDP1 cell CPT inconclusive (no result: miR-21 reporter)
Cc1ccccc1NC(=O)c1ccc(NS(=O)(=O)c2cc(C(C)(C)C)cc(C)c2C)cc1	TDP1 cell CPT inconclusive, DT40 TDP1 no CPT 14.6µM
O=[N+]([O-])c1ccc(Cl)c(/C=N/n2c(COc3ccccc3)n[nH]c2=S)c1	TDP1 cell CPT 18.4µM, uPA surface inh inconclusive, DT40 TDP1 no CPT 20.6µM
CC(=O)NC(NC(C)=O)c1ccc(Br)cc1	none
COc1cccc(Nc2nc(-c3ccccc3)c3cc(C)ccc3n2)c1	TDP1 cell CPT 7.3µM, DT40 TDP1 no CPT inconclusive (no result: uPA surface inh)
NC(=O)c1c(/N=C/c2cccs2)sc2c1CCCC2	TDP1 cell CPT 3.7µM, DT40 TDP1 no CPT 3.7µM (no result: TDP1 inh)

Compound activity as filed in PubChem BioAssay.
